Measured values reported in PubChem BioAssay AID1508600 (Functional Genomics Laboratory (NCATS/FGL), 2020).
In all, about 53,000 sequences went through this assay and about 3,700 (7%) were called active. Only a selection was taken, and actives are over-represented in it overall. A number with no mark means an inactive call.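 How the source made its calls: active means gene knockdowns whose robust z-score for IL-1 alpha signal is at least 2 or at most -2, so actives lie on both sides; inactive means the rest.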

Assay: Components of the Cytosolic LPS Sensing Pathway: Gene Identification via Genome-wide siRNA Screen;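 further: robust z of the log signal after scaling to non-targeting control siRNA wells of the plate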
Conditions: RAW264.7 macrophages, IL-1a HTRF, actives lie on both sides, screened at 100 nM (by protocol), cells primed 5 h with Pam3CSK4 first
Summary of the method: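 Read-out: IL-1a HTRF on supernatant, divided by plate negative-control median ×100, log-transformed and converted to robust z-score. Cells were RAW264.7 given 100 nM siRNA, Pam3CSK4-primed 5 hours, then LipidA-transfected 24 hour.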
Sequence “GGCACUGCACUUUAACAUATT against Serpinb7” has a z-score of -0.402.
In the case of GGAAUGAGCUGAAUGCAAATT against Psmc5, the z-score is reported as -2.08 (active).
With GCCUAUACAACCCUAUUGUTT against Kazn the z-score was -0.879.
In the case of GGUUCUAAAUCAGAAGUGCTT against Tyw5, the z-score is reported as -2.08 (active).
With GGCUGAGAUCUAGCUUACATT against H3c15 the z-score was -3.21 (active).
With GAAGCAGAACUUGAGCAAGTT against Phgdh the z-score was 2.07 (active).
With GAUGCUCUCUGCUCUGAGATT against C030016D13Rik the z-score was -0.0555.
In the case of “GGUUUUGGUAUCUCCAUGGTT against Olfr2”, the z-score is reported as -0.48.
GGUGAGAUUACUGAAAGAATT against Plod2 gave a z-score of -0.0899.
In the case of GGUGGUCUACAGAAAAUUCTT against Ncf1, the z-score is reported as -0.908.
In the case of GGCUUUAAUCCUAACCCUATT against Zfp3, the z-score is reported as -0.658.
With GGGUUUCAGAACUGAGUUATT against Saa1 the z-score was -0.28.
Sequence CCAAUUACGAGACUCUCAUTT against Zfp786 has a z-score of -0.00661.
Work on GGAUAGUUUUGUGUUUGAUTT against Gab2 yielded a z-score of 0.932.
In the case of GCAUACGUGUUCAAUGGUGTT against Ppef2, the z-score is reported as -0.541.
Work on CCCAAGUGGUAAGAUUGGUTT against Rps3 yielded a z-score of 0.123.
Work on CCGGAUGUGCCUUGUCUACTT against Ckap5 yielded a z-score of -1.58.
GGCUUACCUGGUCUACUCCTT against Wnt8b gave a z-score of -0.95.
Work on GGCAGUAUGAGAGGUAUUUTT against Entpd7 yielded a z-score of 0.345.
GGCUUUACGUGACAAAGAUTT against 4933430I17Rik showed a z-score of 0.266.
With CCAAGUUAGUCUGCGUAUUTT against Zfp979 the z-score was -0.52.
GCUGCUGUGACUUAGAUAATT against Cds2 showed a z-score of -0.668.
Work on GGAGAAUGCCCUGAUAUAGTT against Hyal5 yielded a z-score of 1.56.
For AUGUCAGCGGCCCUAGAUGTT against Adam34l, the z-score was -2.09 (active).
CCUAUCCAGAUGUCAUUAATT against Hoxa11 gave a z-score of 0.849.
In the case of GGAGCUGUAUCGCACGAAATT against Ehd2, the z-score is reported as -0.689.
In the case of GUUCCUCAGUAUGUUGCCATT against Olfr126, the z-score is reported as -2.85 (active).
GGCUUAGUAUGUUGUAUUCTT against Fam241b showed a z-score of 0.189.
In the case of GCAGAAUUGAAGCUGGAAUTT against Stag1, the z-score is reported as 2.49 (active).
GGUCUUGCAUGUCUCUGAGTT against Lrrc47 gave a z-score of -1.45.
For GGGAGACGGCGAGGUUUUATT against Arl6ip4, the z-score was 2.89 (active).
GCUCAAAGUUUGAACUGGCTT against Atxn2l gave a z-score of 0.153.
For GGACCAUUCUUGCGUUCGUTT against Cacng7, the z-score was 1.66.
GGGCUGAUCUUUUUAACUGTT against Tpm3 showed a z-score of -0.581.
With GCGCAGUCAGACCAUAUAUTT against Fbxl5 the z-score was -0.874.
GGCUGGAGAAGUAAUGAUATT against Sp100 gave a z-score of 0.62.
GCAUGAUGAUGGAGACCGATT against Sox1 showed a z-score of -1.06.
GGUACAAACUCUCCCUAGATT against Ube2c gave a z-score of -1.29.
With GCUGAAUACAACGUGAGAUTT against Tdh the z-score was -4.05 (active).
For CGGAAGUAAAAAGAACUACTT against Olfr1321, the z-score was 3.01 (active).
In the case of CCAUCAGGGUUACAAGUACTT against 6030458C11Rik, the z-score is reported as -2.46 (active).
Work on “CCAUGGGCCUACCAAACAGTT against Celf2” yielded a z-score of -1.86.
GGAGAAGAAGCUGGACCAGTT against Atp5o showed a z-score of 0.348.
Sequence UGACUUUUGGACACGAGGCTT against Trim15 has a z-score of -0.159.
Sequence GGAAAAUGUCCCACUUUUATT against Olfr70 has a z-score of -0.926.
In the case of CGAAGAGAUCUCACUAUAATT against Trnt1, the z-score is reported as 1.21.
Sequence GGGAUCAGAAAAGUUAACATT against Acaca has a z-score of 0.785.
In the case of GGACUUACUUCCCAUUUCGTT against Gdpd3, the z-score is reported as 0.297.
For GGACCUGCUCUUGGUCAUUTT against Fam118a, the z-score was 0.461.
For GGCUGGUGUAAAAGACACGTT against Nat14, the z-score was 0.142.
For GGCACUAAUGGAGAGACUGTT against Nr6a1, the z-score was 3.53 (active).
Work on GGCAGAGCUUGGAGUAUCUTT against Gtpbp4 yielded a z-score of 1.31.
GGAACUUAUAUCUGCGCCATT against Gprin3 showed a z-score of 0.868.
Work on CCACCAUUUAUAUUUGGUUTT against Slc35g1 yielded a z-score of -0.298.
